Among the data in PubChem BioAssay (EPA / NIEHS) are AC50 and outcome values, retold here.

SMILES strings stand for the structures. Several values for one entry are separate records, joined by “and”; a condition that tells them apart may be missing. Equal entries are not always repeated. Activity calls are given as the source filed them. Rule for the calls: active = hit-call score of the fitted dose curve at least 0.9, where 1 is the maximum; inactive = score below 0.9.

The nature of this assay: CCTE_Shafer_MEA_acute_burst_percentage_mean: CCTE's Neural Acute Assay for Percentage of Spikes in a Burst, Shafer Lab (AID 2284017).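 For AC50: curve fitted for loss of signal so potency reflects decreased burst percentage.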 How it is done:
CCTE_Shafer_MEA_acute assay is conducted using Axion Biosystems 48 well microelectrode array (MEA) plates and Maestro recording system. Each well of the MEA plate contains a grid of 16 microelectrodes embedded in the culture surface. Electrically active cells, such as neurons, can be cultured over the electrodes, and electrical activity in these cells can be recorded extracellularly. The spontaneous firing of neurons is captured from each electrode on a microsecond timescale providing both temporally and spatially precise data. […] The CCTE_Shafer_MEA_acute assay uses primary cultures of rat cortical neurons. As these cultures mature over time, neural networks develop functional activity and form cohesive networks in which electrical activity can be highly coordinated. Baseline 40-minute recordings are made on days post-plating 13 or 15, followed by a secondary 40-minute recording after chemical exposure.CCTE_Shafer_MEA_acute_burst_percentage_mean is a component of the CCTE_Shafer_MEA_acute assay. It measures the percentage of spikes (action potential firing) in a single-electrode burst (temporally-clustered groups of spikes) as the number of spikes in bursts divided by the total number of spikes during a recording in a microelectrode array (MEA) using Axion Biosystems Maestro 768 channel amplifier with the AxIS adaptive spike detector. The average of the burst percentages across electrodes is calculated to report a well-level value. The recordings before and after chemical treatment are used to calculate a percent change in the mean burst percentage in each well.Data from the assay component CCTE_Shafer_MEA_acute_burst_percentage_mean was analyzed into 1 assay endpoint. This assay endpoint, CCTE_Shafer_MEA_acute_burst_percentage_mean, was analyzed in the negative analysis fitting direction relative to DMSO as the negative control and baseline of activity. Using a type of functional reporter, gain or loss-of-signal activity can be used to understand electrical activity.
Spontaneous activity in the cortical cultures was recorded using an Axion Biosystems Maestro 768 channel amplifier and Axion Integrated Studios (AxIS) v1.8 (or later) software. The amplifier recorded from all channels simultaneously (gain = 1200 x; sampling rate = 12.5 kHz/channel): raw signals were filtered with a Butterworth band-pass filter (300-5000 Hz), which filters out slower local field potentials leaving only fast potentials, i.e., "spikes", arising from extracellular currents associated with action potentials (Pine 2006; Wheeler and Nam 2011). On-line spike detection of filtered signals was conducted with the AxIS adaptive spike detector, using a threshold of 8x the root mean squared (rms) noise on each channel. Any electrodes with rms noise levels greater than 5 uV were grounded (e.g., no data were recorded). Once grounded, an electrode was grounded for the duration of the experiment. All recordings were conducted at 37 C. Wells were deemed usable if on the day of the exposure >/= 10 electrodes were active (defined as >/= 5 spikes/min). On DIV 13 or 15, a minimum of three wells from one cortical culture preparation were treated with each compound (0.03-40 uM). Prior to recording baseline activity, each mwMEA plate was placed in the Maestro at 37 C and allowed to sit for 20 min while firing rates stabilized. Baseline activity (40 min) was recorded before the addition of each compound. An additional 40 min of spontaneous activity was recorded in the presence of each compound. Changes in network parameters relative to baseline were assessed following compound treatment.
Regarding `O=[N+]([O-])c1ccc(Oc2ccc(Cl)cc2Cl)cc1`, the AC50 (usually the concentration giving half of the maximal activity seen) was 10.6 µM (active).

With `C[N+](C)(C)CC1CO1` (centres undefined), the outcome was inactive.

On to `O=Cc1ccco1`, for which the result was inactive. On the same count and under the same terms, to `CCN(CC)N=O` belongs “inactive”; to `O=C(Oc1ccc(Br)cc1)N1CCN2CCC1CC2`, “inactive”; to `N#CC(Br)Br`, “inactive”.

For `Cc1ccc(N)c(N)c1`, the half-maximal activity concentration (AC50) was 20 µM (active). As to `ClCCOCCCl`, the molecule was called inactive. On to `Cc1cc(N=Nc2ccccc2C)ccc1N`, for which the AC50 was 26.6 µM (active). In the case of `Clc1ccc(C(c2ccc(Cl)cc2)C(Cl)(Cl)Cl)cc1`, the AC50 is 11.4 µM (active). For `O=P(OCCCl)(OCCCl)OCCCl`, the outcome was inactive.

Take `[Cl-].[Cl-].[Hg+2]`: the concentration at half-maximal activity (AC50) was 20 µM (active).

Take `O=C(N[C@H](c1ccccc1)[C@@H]1CN2CCC1CC2)c1c(Cl)ccc(C(F)(F)F)c1Cl`: the outcome was inactive. Consider `ClC1=C(Cl)[C@]2(Cl)[C@H]3[C@H]([C@@H]4C=C[C@H]3C4)[C@@]1(Cl)C2(Cl)Cl`, for which the molecule was called inactive. In the case of `CC(C)COC(=O)c1ccccc1C(=O)OCC(C)C`, the AC50 was 9.02 µM (active). In the case of `CCN(CC)CCO`, the molecule was called inactive.

Take `c1ccc(N=Nc2ccccc2)cc1`: the AC50 was 26.8 µM (active). For `CC(C)(C)C(O)(CCc1ccc(Cl)cc1)Cn1cncn1` (centres undefined), the outcome was inactive. Take `CCC(C)c1ccc(O)cc1` (centres undefined): the AC50 is 29.6 µM (active). Regarding `CCCCCOC(=O)c1ccccc1C(=O)OCCCCC`, the AC50 is 9.17 µM (active).

`ClC1=C(Cl)C2(Cl)C3C(Cl)C=CC3C1(Cl)C2(Cl)Cl` (centres undefined): the AC50 was 0.72 µM (active). Consider `CC(C)(O)c1cnn2c(-c3ccc(F)c(-c4c(F)cccc4C#N)c3)cnc2n1`, for which the AC50 was 20 µM (active).

Turning to `Clc1ccc(C(c2ccc(Cl)cc2)C(Cl)Cl)cc1`, the concentration at half-maximal activity (AC50) is 5.41 µM (active). With `CCCCCCCCn1sccc1=O`, the AC50 is 8.26 µM (active). As for `CCCCOC(=O)c1ccccc1C(=O)OCc1ccccc1`, the AC50 is 6.09 µM (active). Regarding `COC(=O)Nc1nc2ccccc2[nH]1`, the molecule was called inactive. Consider `CC(C)(OOC(C)(C)c1ccccc1)c1ccccc1`, for which the result was inactive.

As to `CCC[CH2][Sn]([Cl])([CH2]CCC)[CH2]CCC`, the AC50 was 221 nM (active) and 330 nM (active). As to `O=[N+]([O-])C(Br)(CO)CO`, the AC50 is 30.2 µM (active).
